Measured values taken from PubChem BioAssay (NCATS).
Inconclusive results are not listed. Activity calls are given as the source filed them. Calls come from the whole dose curve; as a rule, active = well fitted curve in the direction sought with a large enough effect; inconclusive = small, poorly fitted or top-dose-only effect, or another doubt; inactive = no such curve, though single readings can be large; an effect the other way counts as inactive or inconclusive.

Legend:
[1] = system: HaCat; assay: Cytotoxic Profiling of Annotated Libraries Using Quantitative High-Throughput Screening (AID 1296008); conditions: Five cell lines viability, CellTiter-Glo ATP luminescence, 48-72 h; max response: active compounds read low; note: nearly all actives have a fitted effect of over 60% in size
Summary of the method: (§1)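 Cytotoxicity was measured as CellTiter-Glo ATP luminescence, read after 10 min at room temperature. Compound treatment of the cells lasted 48 or 72 hr at 37 degrees Celsius in a qHTS format.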

[2] = system: KB-3-1; assay: as above; conditions: Five cell lines viability, CellTiter-Glo ATP luminescence, 48-72 h; max response: active compounds read low
Summary of the method: as §1

[3] = system: NIH3T3; assay: as above; conditions: Five cell lines viability, CellTiter-Glo ATP luminescence, 48-72 h; max response: active compounds read low
Summary of the method: as §1

[4] = system: HACAT; assay: qHTS assay to identify novel small-molecules to repurpose for Merkel cell carcinoma treatment (AID 1296009); conditions: MCC and control cell lines, CellTiter-Glo viability, 72 h; at 44.8 µM (top of the series) unless noted; note: nearly all actives have a fitted effect of over 60% in size
Summary of the method: (§2)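 72 hr, 37 degree celsius; NPC 8-pt / MIPE 11-pt dose response; compound pinned in DMSO; CellTiter-Glo, 10 min RT, luminescence; normalized to no-cell and DMSO controls.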

[5] = system: MCC-13; assay: as above; conditions: MCC and control cell lines, CellTiter-Glo viability, 72 h; series mostly up to 46 µM
Summary of the method: as §2

[6] = system: MCC-26; assay: as above; conditions: MCC and control cell lines, CellTiter-Glo viability, 72 h; series mostly up to 46 µM
Summary of the method: as §2

[7] = system: MKL-1; assay: as above; conditions: MCC and control cell lines, CellTiter-Glo viability, 72 h; series mostly up to 46 µM
Summary of the method: as §2

[8] = system: MKL-2; assay: as above; conditions: MCC and control cell lines, CellTiter-Glo viability, 72 h; series mostly up to 46 µM
Summary of the method: as §2

[9] = system: NIH3T3; assay: as above; conditions: MCC and control cell lines, CellTiter-Glo viability, 72 h; at 44.8 µM (top of the series) unless noted
Summary of the method: as §2

[10] = system: UISO; assay: as above; conditions: MCC and control cell lines, CellTiter-Glo viability, 72 h; series mostly up to 46 µM
Summary of the method: as §2

[11] = system: WaGa; assay: as above; conditions: MCC and control cell lines, CellTiter-Glo viability, 72 h; series mostly up to 46 µM
Summary of the method: as §2

[12] = system: C33A; assay: Primary qHTS to identify gynecologic anti-cancer compounds using libraries of approved drugs and bioactive compounds (AID 1345084); conditions: Gynecologic cancer cell panel viability, ATPlite luminescence, 48 h; series mostly up to 57.5 µM; note: nearly all actives have a fitted effect of over 55% in size
Summary of the method: (§3)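 48 h compound exposure at 37 C, 5% CO2; five-point qHTS. ATPlite luminescence readout of cell ATP.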

[13] = system: CAOV3; assay: as above; conditions: Gynecologic cancer cell panel viability, ATPlite luminescence, 48 h; series mostly up to 57.5 µM
Summary of the method: as §3

[14] = system: CASKI; assay: as above; conditions: Gynecologic cancer cell panel viability, ATPlite luminescence, 48 h; series mostly up to 57.5 µM
Summary of the method: as §3

[15] = system: Es-2; assay: as above; conditions: Gynecologic cancer cell panel viability, ATPlite luminescence, 48 h; series mostly up to 57.5 µM
Summary of the method: as §3

[16] = system: HeLa; assay: as above; conditions: Gynecologic cancer cell panel viability, ATPlite luminescence, 48 h; series mostly up to 57.5 µM
Summary of the method: as §3

[17] = system: Hek293T; assay: as above; conditions: Gynecologic cancer cell panel viability, ATPlite luminescence, 48 h, control line for the selectivity index; series mostly up to 57.5 µM
Summary of the method: as §3

[18] = system: JEG-3; assay: as above; conditions: Gynecologic cancer cell panel viability, ATPlite luminescence, 48 h; series mostly up to 57.5 µM
Summary of the method: as §3

[19] = system: OV90; assay: as above; conditions: Gynecologic cancer cell panel viability, ATPlite luminescence, 48 h; series mostly up to 57.5 µM
Summary of the method: as §3

[20] = system: HEK293T; assay: qHTS assay to identify novel small-molecules to repurpose for Merkel cell carcinoma treatment (AID 1296009); conditions: MCC and control cell lines, CellTiter-Glo viability, 72 h; at 44.8 µM (top of the series) unless noted; note: nearly all actives have a fitted effect of over 60% in size
Summary of the method: as §2
% is set by controls: 0 for no effect and ±100 for the full control effect.

COc1ccc(C2C(=O)c3ccccc3C2=O)cc1
inactive: outcome [1] | max response [2] 1.39% | outcome [3] | outcome [4] | Potency [5] | Potency [6] | Potency [7] | Potency [8] | outcome [9] | Potency [10] | Potency [11] | Potency [12] | Potency [13] | Potency [14] | Potency [15] | Potency [16] | Potency [17] | Potency [18] | Potency [19]

Cc1c(N(C)CS(=O)(=O)O)c(=O)n(-c2ccccc2)n1C
inactive: outcome [1] | max response [2] 16.1% | outcome [3] | outcome [4] | outcome [20] | Potency [5] | Potency [6] | Potency [7] | Potency [8] | outcome [9] | Potency [10] | Potency [11] | Potency [12] | Potency [13] | Potency [14] | Potency [15] | Potency [18] | Potency [19]

CC(O)(P(=O)(O)O)P(=O)(O)O
inactive: outcome [1] | max response [2] 0.618% | max response [3] 0.0838% | outcome [4] | outcome [20] | Potency [5] | Potency [6] | Potency [7] | Potency [10] | Potency [11] | Potency [12] | Potency [13] | Potency [14] | Potency [15] | Potency [16] | Potency [17] | Potency [18] | Potency [19]

COC(=O)[C@@H]1CC2=CC(=O)CC[C@]2(C)[C@@]23O[C@@H]2C[C@@]2(C)[C@@H](CC[C@@]24CCC(=O)O4)[C@H]13
inactive: outcome [1] | max response [2] -7.46% | outcome [3] | outcome [4] | Potency [5] | Potency [6] | Potency [7] | Potency [8] | outcome [9] | Potency [10] | Potency [11] | Potency [12] | Potency [13] | Potency [14] | Potency [15] | Potency [16] | Potency [17] | Potency [18] | Potency [19]

N[C@H](Cc1c[nH]c2ccccc12)C(=O)O
inactive: outcome [1] | max response [2] 5.87% | max response [3] 3.07% | outcome [4] | outcome [20] | Potency [5] | Potency [6] | Potency [7] | Potency [8] | Potency [11] | Potency [12] | Potency [13] | Potency [14] | Potency [15] | Potency [16] | Potency [17] | Potency [18] | Potency [19]

CC1(C)O[C@@H]2[C@@H](CO[C@@]3(COS(N)(=O)=O)OC(C)(C)O[C@@H]23)O1
inactive: outcome [1] | max response [2] 12.1% | max response [3] -0.846% | outcome [4] | outcome [20] | Potency [5] | Potency [6] | Potency [7] | Potency [8] | Potency [10] | Potency [11] | Potency [12] | Potency [13] | Potency [14] | Potency [15] | Potency [16] | Potency [17] | Potency [18] | Potency [19]
